Laboratory results published in PubChem BioAssay (NCI).
This is part of a sample that, as a whole, favours compounds with a hit. Of some 79,000 tested, about 15% had one in any assay. No stated cut-off is given here; in the data, active means growth inhibition above about 70%; inactive means the rest.

How the values were obtained:
[1] = NCI Yeast Anticancer Drug Screen. Data for the rad50 strain (AID 155);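 further: 0% = growth of vehicle-only cultures of the same strain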; settings: S. cerevisiae rad50 strain growth inhibition; at 50.0 µM; hits give high values
How it was run: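 Growth of the mutant yeast was measured after compound exposure and referenced to vehicle-treated cultures.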

[2] = NCI Yeast Anticancer Drug Screen. Data for the mec2-1 strain (AID 157); settings: S. cerevisiae mec2-1 strain, at 50.0 µM, hits give high values
How it was run: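 Test agents were screened against the mec2-1 yeast strain, with defined DNA repair or cell cycle alteration. Growth was scored as inhibition against vehicle-only controls.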

[3] = NCI Yeast Anticancer Drug Screen. Data for the sgs1 mgt1 strain (AID 161);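 further: 0% = growth of cultures given vehicle only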; settings: S. cerevisiae sgs1 mgt1 strain, at 50.0 µM, hits give high values
How it was run: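 Test agents were incubated with a DNA-repair-mutant yeast strain. Growth was then read and compared against vehicle-treated controls.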

[4] = NCI Yeast Anticancer Drug Screen. Data for the cln2 rad14 strain (AID 165);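 further: 0% = growth equal to vehicle treated cultures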; settings: S. cerevisiae cln2 rad14 strain, at 50.0 µM, hits give high values
How it was run: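 Growth of compound-exposed yeast (cln2 rad14 genotype) measured and expressed as inhibition relative to vehicle.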

[5] = NCI Yeast Anticancer Drug Screen. Data for the bub3 strain (AID 167); settings: S. cerevisiae bub3 mutant strain, at 50.0 µM, hits give high values
How it was run: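 Whole-cell yeast assay. The mutant strain was incubated with compounds, and growth inhibition was determined by comparison with vehicle-treated cells.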

[6] = NCI Yeast Anticancer Drug Screen. Data for the mlh1 rad18 strain (AID 175); settings: S. cerevisiae mlh1 rad18 strain growth inhibition; at 50.0 µM; hits give high values
How it was run: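 In this whole-cell yeast screen, a strain with altered DNA damage repair is challenged with compound, and its growth is measured against matched vehicle-treated controls.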

Measured: growth inhibition

CC(=O)N1Cc2cncnc2C1
inactive: [1] -0.8% | [2] 5.95% | [3] -2.5% | [4] -17.1% | [5] -0.95% | [6] 23.7%

CCN(CC)CCN(C(=O)c1ccc(F)cc1)c1ccccc1N
inactive: [1] -13.2% | [2] -34.1% | [3] -23.6% | [4] -11.9% | [5] 3.85% | [6] -23.6%

CC1S(=O)(=O)OCCCOS1(=O)=O
inactive: [1] -22.8% | [2] -19.2% | [3] -9.95% | [4] -13.2% | [5] -2.45% | [6] -17.6%

COc1cc2c(c(OC)c1OC)-c1c(cc3c(c1OC)OCO3)C1OC2C(C)C1C (stereo unspecified) (tested in a mixture with another compound)
inactive: [1] -23.6% | [2] -55% | [3] -9% | [4] -20.4% | [5] -20.6% | [6] -39.2%

O=C(O)c1ccncc1
inactive: [1] 12.2% | [2] -9.65% | [3] 8.1% | [4] 46.9% | [5] -2.9% | [6] 17.9%

CC(C)c1sc([S-])n[n+]1-c1ccccc1
inactive: [1] 10.2% | [2] -0.65% | [3] -9.5% | [4] -15.4% | [5] -4.3% | [6] 7%

C=C1C(=O)O[C@H]2C1[C@H](OC(=O)/C(C)=C\COC(C)=O)C[C@]1(CO1)[C@@H]1[C@H](O)[C@H]3O[C@@]3(C)[C@@H]12 (stereo partly specified)
inactive: [1] -5.95% | [2] -26.4% | [3] -13% | [4] -1% | [5] -52% | [6] -2.05%

Cc1ccc(CN2CCOCC2)c(O)c1
inactive: [1] 18.9% | [2] 9.15% | [3] -0.65% | [4] -0.1% | [5] -7.45% | [6] -11.4%

O=S(=O)(c1ccccc1)C1(Sc2ccccc2)CC(Br)[C@@H](Br)C1 (stereo partly specified)
inactive: [1] 21.9% | [2] 7.3% | [3] 25.5% | [4] 8% | [5] -6.65% | [6] -5.55%

CC(=C(C#N)C#N)c1ccccc1
inactive: [1] 11% | [2] 2.5% | [3] 13.1% | [4] 6.45% | [5] 2.8% | [6] 5.45%

COc1ccc(Nc2nc3c(N)cc(C(F)(F)F)cc3nc2-c2ccccc2)cc1
inactive: [1] 10.7% | [2] 2.65% | [3] -1.7% | [4] 25.9% | [5] 6.1% | [6] 1.4%

Cc1ccc(P(=O)(O)O)c([N+](=O)[O-])c1
inactive: [1] 5.4% | [2] 1.7% | [3] -3.65% | [4] -7.2% | [5] -4.35% | [6] 12.9%

CNC(=O)N(C)COC
inactive: [1] -2.65% | [2] -10.9% | [3] 2.55% | [4] -0.7% | [5] -40.8% | [6] -5.1%

CCOC(=O)C1(C(=O)OCC)C2C=CC(C2)C1C(=O)OC (stereo unspecified)
inactive: [1] -0.65% | [2] -2.4% | [3] 15.8% | [4] -60.3% | [5] 8.45% | [6] 8.3%

Nc1nc(-c2ccccc2)nc(N)c1C=O
inactive: [1] -21.8% | [2] -21.9% | [3] -43.2% | [4] -4.95% | [5] -6.9% | [6] -20.6%

c1ccc2[nH]c3[nH]c4[nH]c5ccccc5[nH]c4[nH]c3[nH]c2c1
inactive: [1] -29.2% | [2] -9.2% | [3] -20.6% | [4] -6.2% | [5] -8.5% | [6] -11.8%

O=[N+]([O-])c1ccc(-c2cn(-c3ccc(Cl)cc3)cn2)cc1
inactive: [1] 2.75% | [2] -4.15% | [3] 7.5% | [4] 3.35% | [5] -1.85% | [6] -5.7%

CC(=O)OC1C(C2COCO2)OCOC1C1COCO1 (stereo unspecified)
inactive: [1] -3.3% | [2] -7.15% | [3] 3.5% | [4] -16.6% | [5] -6.65% | [6] -18%

CC[O-].CC[O-].O=C([CH-]C(=O)c1ccccc1)CCCCCCC(=O)[CH-]C(=O)c1ccccc1.[Ti+4]
inactive: [1] -39.5% | [2] -13.7% | [3] -33.5% | [4] -4.7% | [5] 4.95% | [6] -17.7%

Cc1cc(C)c(C(=O)/C(O)=C/c2ccccc2)c(C)c1
inactive: [1] -13.7% | [2] -7.7% | [3] 1.2% | [4] 9.95% | [5] -45.5% | [6] -14.2%

O=C(Cc1ccccc1)NNC(=O)Nc1ccccc1
inactive: [1] 4% | [2] -3.6% | [3] 9.4% | [4] -26.6% | [5] 2.5% | [6] 1.05%
